Screening data deposited in PubChem BioAssay by Broad Institute.
SIRT5 inh: SIRT5 desuccinylase inhibitors, primary screen, biochemical, fluorescence imaging, single point, set 5. Purified SirT5, succinyl-peptide AMC, trypsin-coupled fluorescence. inhibition, % at 15 µM. actives 1.1% (n = 330,000). AID 652115, 2013; in the data active means inhibition above about 15%
PfHsp90 set2: growth inhibition of PfHsp90-expressing yeast, primary screen, antimalarial PfHsp90 inhibitor project, S. cerevisiae, BacTiter-Glo luminescence, single point, set 2 | BacTiter-Glo ATP, 48 h; yeast lacking PDR1 and PDR3 efflux regulators | inhibition, % at 9.4 µM | actives 0.32% (n = 310,000) | AID 504621, 2011;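 active means every replicate shows inhibition above about 80%, whatever the replicate mean, limit read from the data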
ARNT TACC3 PPI: disruptors of ARNT/TACC3 protein interaction, primary screen, biochemical, AlphaScreen, single concentration. inhibition, % at 9.99 µM. AlphaScreen His-ARNT PAS-B/GST-TACC3 binding, luminescence; TACC3 fragment carries E629A point mutation. actives 0.66% (n = 390,000). AID 623870, 2012;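 active means mean inhibition of replicates at least 50% and at least half of replicates each reaching 50%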
NSD2 HMT inh: NSD2 histone methyltransferase inhibitors, primary screen, biochemical, AlphaScreen, single concentration, set 2. inhibition, % at 12.5 µM. Histone-lysine N-methyltransferase NSD2 (Homo sapiens), O96028. actives 0.54% (n = 310,000). NSD2 peptide methylation, 120 min; in the data active means inhibition above about 50%
Casp6 inh: human caspase-6 inhibitors, primary screen, biochemical, VEID-R110 fluorescence, single point, set 2 | inhibition, % at 12.5 µM | actives 0.53% (n = 350,000) | purified caspase-6, Z-VEID-R110 cleavage fluorescence;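 active means mean inhibition across replicates at least about 35%, with every replicate also reaching that limit, limit read from the data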
Large screens that a line does not name were inactive. This is a sample that favours compounds with a hit; in the whole collection about 2.1% have one here.

COC(=O)[C@@H]1[C@@H](CO)[C@@H]2Cn3c(ccc(-c4ccccc4)c3=O)[C@H]1N2CCc1ccccc1	SIRT5 inh 16.1 (no result: PfHsp90 set2, NSD2 HMT inh)
CC(C)c1ccc(-n2c(O)c(/C=N/NC(=O)c3ccncc3)c(=O)[nH]c2=O)cc1	ARNT TACC3 PPI 61.2
CCCCCC[N+](=O)[O-]	none (no result: SIRT5 inh, ARNT TACC3 PPI, NSD2 HMT inh)
COC(=O)[C@@H]1[C@@H](CO)[C@@H]2Cn3c(cccc3=O)[C@H]1N2C(=O)C1CCC1	none (no result: PfHsp90 set2, NSD2 HMT inh)
O=C1NC(=O)N(CCC2=CCCCC2)C(=O)/C1=C/c1cccs1	Casp6 inh 37.0 (no result: PfHsp90 set2, ARNT TACC3 PPI)
COC(=O)[C@@H]1[C@@H](CO)[C@@H]2Cn3c(ccc(-c4ccccc4F)c3=O)[C@H]1N2Cc1ccccc1	ARNT TACC3 PPI active (no result: PfHsp90 set2, NSD2 HMT inh)
N#CC1=C(N)Oc2c(c(=O)oc3ccccc23)C1c1ccc([N+](=O)[O-])o1 (stereo unspecified)	Casp6 inh 40.3
COC(=O)[C@@H]1[C@@H](CO)[C@@H]2Cn3c(ccc(-c4ccccc4F)c3=O)[C@H]1N2Cc1cccnc1	none (no result: PfHsp90 set2, NSD2 HMT inh)
CCCNC(=O)[C@@H]1[C@@H](CO)[C@@H]2Cn3c(cccc3=O)[C@@H]2N1CC	none (no result: PfHsp90 set2, ARNT TACC3 PPI, NSD2 HMT inh)
Cc1cc(/C=C2\C(=O)NC(=O)N(c3ccccc3)C2=O)c(C)n1-c1ccc(C(=O)O)c(Cl)c1	Casp6 inh 38.1
O=C(O)[C@@H]1[C@@H](CO)[C@@H]2Cn3c(ccc(-c4ccncc4)c3=O)[C@H]1N2C(=O)C1CCC1	none (no result: PfHsp90 set2, NSD2 HMT inh)
CC(=O)O[C@@]12CO[C@@H]1C[C@H](OC1OCC(O)C(O)C1O)[C@@]1(C)C(=O)[C@H](O)C3=C(C)[C@@H](OC(=O)[C@H](O)[C@@H](NC(=O)c4ccccc4)c4ccccc4)C[C@@](O)([C@@H](OC(=O)c4ccccc4)C12)C3(C)C (stereo partly specified)	none (no result: SIRT5 inh, NSD2 HMT inh)
CC[C@H]1C=C(C(=O)N[C@@]2(C(=O)O)C[C@H]2CC)[C@H]2CCC(=O)[C@H]2C1	none (no result: PfHsp90 set2, ARNT TACC3 PPI, NSD2 HMT inh)
COC(=O)[C@@H]1[C@@H](CO)[C@@H]2Cn3c(ccc(-c4cccnc4)c3=O)[C@H]1N2CCc1ccccc1	none (no result: PfHsp90 set2, NSD2 HMT inh)
O=c1c2ccccc2nc(/C=C/c2ccc([N+](=O)[O-])o2)n1-c1ccc(O)cc1	none
CCCN1[C@@H]2Cn3c(cccc3=O)[C@H]1[C@@H](C(=O)N(C)C)[C@@H]2CO	none (no result: PfHsp90 set2, NSD2 HMT inh)
CCc1ccc(-n2c(O)c(/C=N/NC(=O)c3ccncc3)c(=O)[nH]c2=O)cc1	none (no result: SIRT5 inh, Casp6 inh)
CC(C)c1ccc(-n2c(O)c(/C=N/NC(=O)c3ccccc3O)c(=O)[nH]c2=S)cc1	ARNT TACC3 PPI 84.9 (no result: NSD2 HMT inh)
O=C(NCC1=C(c2ccc3ccccc3c2)C[C@@H]2CC[C@H]1N2Cc1ccco1)c1ccncc1	SIRT5 inh 24.9 (no result: PfHsp90 set2, ARNT TACC3 PPI, NSD2 HMT inh)
Cc1cc(C)c(-n2c(O)c(/C=N/NC(=O)c3ccncc3)c(=O)[nH]c2=O)c(C)c1	ARNT TACC3 PPI 64.1
Nc1ccc2ccc3cccc[n+]3c2c1	none
C[n+]1c(-c2ccccc2)c2cc(N)ccc2c2ccc(N)cc21	ARNT TACC3 PPI 47.4 (no result: NSD2 HMT inh, Casp6 inh)
O=C(N/N=C/c1c(O)n(CCc2ccccc2)c(=O)[nH]c1=O)c1ccccc1	none (no result: PfHsp90 set2, ARNT TACC3 PPI)
CCCNC(=O)N1[C@@H]2c3ccc(-c4cccc(C(=O)N(C)C)c4)c(=O)n3C[C@H]1[C@H](CO)[C@H]2C(=O)O	none (no result: PfHsp90 set2, ARNT TACC3 PPI, NSD2 HMT inh)
Cn1c(=O)c2c(nc(N/N=C/c3c(O)n(-c4ccccc4)c(=S)[nH]c3=O)n2C)n(C)c1=O	ARNT TACC3 PPI 58.5 (no result: SIRT5 inh, Casp6 inh)
Cc1ccccc1-n1c(O)c(/C=N/NC(=O)c2ccncc2)c(=O)[nH]c1=O	ARNT TACC3 PPI 70.9
CCCN1[C@@H]2c3ccc(-c4cccc(C(=O)N(C)C)c4)c(=O)n3C[C@H]1[C@H](CO)[C@H]2C(=O)OC	none (no result: PfHsp90 set2, NSD2 HMT inh)
COC(=O)[C@@H]1[C@@H](CO)[C@@H]2Cn3c(ccc(-c4ccncc4)c3=O)[C@H]1N2CCc1ccccc1	none (no result: PfHsp90 set2, NSD2 HMT inh)
COC(=O)[C@H]1[C@H](CO)[C@H]2Cn3c(ccc(C4=CCCC4)c3=O)[C@@H]1N2S(=O)(=O)c1cn(C)cn1	none (no result: PfHsp90 set2, NSD2 HMT inh)
CCCCn1c(O)c(/C=N/NC(=O)c2ccncc2)c(=O)[nH]c1=O	ARNT TACC3 PPI 65.7
CCCCCC(=O)N[C@@H](c1ccccc1)[C@@H](O)C(=O)O[C@H]1C[C@@]2(O)[C@@H](OC(=O)c3ccccc3)C3[C@](C)(C(=O)[C@H](O)C(=C1C)C2(C)C)[C@@H](OC1OCC(O)C(O)C1O)C[C@H]1OC[C@@]31OC(C)=O (stereo partly specified)	ARNT TACC3 PPI 56.8 (no result: SIRT5 inh, NSD2 HMT inh)
CN(c1ccc(O)cc1)c1ccc([N+](=O)[O-])c2nonc12	NSD2 HMT inh 52.9 (no result: SIRT5 inh, PfHsp90 set2, ARNT TACC3 PPI)
Cc1cccc(-n2c(/C=C/c3ccc([N+](=O)[O-])o3)nc3ccccc3c2=O)c1	SIRT5 inh 18.2
C[C@H]1C[C@@H](C)C(=O)[C@@H]([C@H](O)CC2CC(=O)NC(=O)C2)C1	PfHsp90 set2 105.8 (no result: SIRT5 inh, NSD2 HMT inh)
NS(=O)(=O)c1ccc(-c2ccc(C=C3C(=O)NC(=S)NC3=O)o2)cc1	SIRT5 inh 35.4 (no result: PfHsp90 set2, ARNT TACC3 PPI, NSD2 HMT inh)
C=C1C(=O)OC2CCN3CC=C(COC(=O)C(C)(O)C4(CO4)C1C)C23 (stereo unspecified)	Casp6 inh 36.1 (no result: PfHsp90 set2, ARNT TACC3 PPI, NSD2 HMT inh)
CCC(C)n1c(O)c(/C=N/NC(=O)c2ccncc2)c(=O)[nH]c1=S (stereo unspecified)	ARNT TACC3 PPI 64.6
COC(=O)[C@@H]1[C@@H](CO)[C@@H]2Cn3c(ccc(C4=CCCCC4)c3=O)[C@H]1N2CC1CCCCC1	none (no result: PfHsp90 set2, ARNT TACC3 PPI, NSD2 HMT inh)
CCn1c(O)c(/C=N/NC(=O)c2ccncc2)c(=O)[nH]c1=S	none (no result: ARNT TACC3 PPI)
Cc1ccccc1-n1c(O)c(/C=N/c2nccs2)c(=O)[nH]c1=O	none
O=C1NC(=O)N(c2ccccc2)C(=O)/C1=C\c1ccc([N+](=O)[O-])s1	none (no result: PfHsp90 set2, ARNT TACC3 PPI)
Oc1cc(Cl)c(Cl)cc1Cl	none (no result: PfHsp90 set2, ARNT TACC3 PPI)
COc1ccc(OC)c(N2C(=O)NC(=O)/C(=C\c3ccc([N+](=O)[O-])s3)C2=O)c1	PfHsp90 set2 90.7
Oc1cc(Cl)c(Cl)c(Cl)c1Cl	PfHsp90 set2 104.2
CC=Cc1ccc2n(c1=O)C[C@H]1[C@H](CO)[C@@H](C(=O)N(C)C)[C@@H]2N1C (mixture of isomers)	Casp6 inh 56.9 (no result: PfHsp90 set2, NSD2 HMT inh)
CCCN1[C@@H]2Cn3c(ccc(-c4ccc(F)cc4)c3=O)[C@H]1[C@@H](C(=O)OC)[C@@H]2CO	none (no result: PfHsp90 set2, NSD2 HMT inh)
COC(=O)[C@H]1[C@H](CO)[C@H]2Cn3c(ccc(C4=CCCCC4)c3=O)[C@@H]1N2CCc1ccccc1	none (no result: PfHsp90 set2, NSD2 HMT inh)
CCCCCCCCCCCCCCCC[N+](C)(C)C	PfHsp90 set2 109.1 (no result: NSD2 HMT inh)
CC(C)NC(=O)N1[C@@H]2Cn3c(ccc(-c4cccc(C(=O)N(C)C)c4)c3=O)[C@H]1[C@@H](C(=O)O)[C@@H]2CO	none (no result: PfHsp90 set2, NSD2 HMT inh)
